# Assay results as given in the supplement of paper PMC6555819.
# What was measured:
# Test in all cases: PBM binding z-score (relative to random genomic background probes); higher = stronger binding; sequences stand for … in GC…GCGATTGACAGCGTAGAATGAAGG
# [1] = test system: FXR:RXRa (NR concentration 270 nM, RXRa partner concentration 90 nM)
# Procedure, shortened: (§1)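 On custom Agilent 4×180K arrays, double-stranded probes with 34-nt variable regions carried direct-repeat seeds, single-nucleotide variants, half-site ablations or random human genomic background. Ligand-free nuclear receptor dimers were applied for 1 h, and binding was read with antibodies against each partner (one per run). Binding z-scores come from regression-normalized fluorescence, with the random background probes as reference.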
# [2] = test system: LXRa:RXRa (NR concentration 270 nM, RXRa partner concentration 90 nM)
# Procedure, shortened: as §1
# [3] = test system: LXRa homodimer (NR concentration 270 nM)
# Procedure, shortened: as §1
# [4] = test system: LXRb:RXRa (NR concentration 270 nM, RXRa partner concentration 90 nM)
# Procedure, shortened: as §1
# [5] = test system: LXRb homodimer (NR concentration 270 nM)
# Procedure, shortened: as §1
# [6] = test system: PPARa:RXRa (NR concentration 270 nM, RXRa partner concentration 90 nM)
# Procedure, shortened: as §1
# [7] = test system: PPARg:RXRa (NR concentration 180 nM, RXRa partner concentration 90 nM)
# Procedure, shortened: as §1
# [8] = test system: PPARg:RXRa 270nM:90nM, anti-RXR (NR concentration 270 nM, RXRa partner concentration 90 nM)
# Procedure, shortened: as §1
# [9] = test system: PPARg:RXRa 30nM:10nM, anti-RXR (NR concentration 30 nM, RXRa partner concentration 10 nM)
# Procedure, shortened: as §1
# [10] = test system: PPARg:RXRa 90nM:30nM, anti-RXR (NR concentration 90 nM, RXRa partner concentration 30 nM)
# Procedure, shortened: as §1
Sequence,PBM binding z-score [1],PBM binding z-score [2],PBM binding z-score [3],PBM binding z-score [4],PBM binding z-score [5],PBM binding z-score [6],PBM binding z-score [7],PBM binding z-score [8],PBM binding z-score [9],PBM binding z-score [10]
CGTACTGGGCCAAAAAGGTCATTGATGCCGATAA,3.72,4.43,2.93,4.25,0.293,4.69,3.65,4.22,1.71,3.72
TCATATAGGTAATACAGGCGAAAGTCGGCATCTA,0.743,0.759,0.19,0.501,-0.147,1.06,0.851,2.29,4.01,3.08
TCATATAGGTAAAGGTGGAAGTCGAACGATATGA,0.695,0.507,0.313,0.415,0.0945,1.93,2.54,3.54,4.18,3.93
CAAACTAGGTCACGAAAGGTCTAAGTCGAATGAC,4.46,4.6,0.351,3.17,0.461,5.52,9.08,7.4,5.87,7.6
ATATGTGGGTTACATCCGGGTCATTCAGGCTATG,2.27,4.1,1.26,3.06,1.12,4.12,5.38,4.48,2.02,3.36
TCTTGTAGATCAGCAGGTTATGAAAGCTGGCCAA,0.122,0.0807,-0.501,0.444,-0.22,0.665,-0.222,1.29,2.49,1.59
GGAACGAGGGCGAGTTGATAGCAGAGTTTGATGG,-0.328,-0.505,-0.54,-0.523,-0.787,-0.0875,0.373,-0.24,-0.495,-0.42
ACTATTAGTTGAGACGAGGTCAACCGATAGGTTG,3.42,3.7,2.01,3.53,0.73,4.15,1.97,2.35,0.821,1.85
CGTTACGGGTCACGAGGTTATAGCACGACGAGCG,6.83,4.97,0.389,4.23,-0.0926,6.15,6.94,6.69,2.7,5.8
GGAACGAGGGCATTCAAGTTGATAGCATGGCGAT,1.18,1.46,-0.583,0.241,-0.723,1.52,1.12,0.948,-0.0725,0.427
CGTGCTAGGTCATGGTCAGCTAATCTACAGTATG,3.55,2.46,0.0428,1.84,-0.338,3.36,2.98,2.8,0.471,2.11
TAGCCTAGGTCATTGGGCCAGTCTAGTACGCATC,3.99,3.21,0.181,1.78,0.0728,3.41,3.3,3.25,0.536,2.3
CCTCTGAGGACAACAGGAGGTCAGAGCTGCCAGA,1.9,2.12,1.95,1.33,-0.394,1.88,0.389,0.288,-0.556,-0.276
TCTCGGGGGACACGAAAGGTCAGAGCTCGACATC,4.5,5.39,3.18,5.47,5.76,5.03,3.63,4.96,3.73,4.14
CGTCAAAGTTCAAGGTACCGTAACAGAAAGCAGC,6.16,5.65,3.11,3.48,0.91,4.61,4,4.81,1.82,3.9
CAAACCAGGTCAAGGTCAAAGTCGGTTTGTGCCA,7.11,5.98,4.41,5.17,1.73,6.28,7.8,7.07,4.62,6.61
CCTACTCGGCCACGAAAGGTCATTGATTCAGTGA,3.82,5.15,5.64,4.28,0.938,4.36,1.93,3.43,1.33,2.24
AGTCAAAGTTCAGGACGTGGTAACGTAAAGCACG,3.46,3.57,0.963,1.49,0.114,3.12,4.28,4.75,2.07,3.71
CCAGACAGGTGAAGGGTAACTCAGTCTGGTACGC,-0.0331,0.00398,-0.524,0.172,-0.582,1.76,2.98,3.63,1.6,3.42
CAAACTAGGTCAAGAGGTCAAGGTCCGCTTCCCG,6.64,6.02,4.56,4.63,1.32,6.41,9.76,8.19,6.69,8.28
CAAACTAGGTCAAAGCTCAAAGTCGAGCCAACCA,4.62,3.4,0.633,2.4,0.592,5.71,10.2,8.74,9.03,9.54
TCTCGGAGGACACGACGGTCAGAGCTTTCCAGAG,0.205,0.0184,-0.415,-0.277,-1.16,0.197,-0.0353,0.515,1.6,1.3
TCATATAGGTAATACAGGTGAAATTCGGCATCTA,1.05,1.37,0.75,1.17,0.147,1.96,1.65,2.53,3.85,3.09
